# From PubChem BioAssay AID1851 (National Center for Advancing Translational Sciences (NCATS), 2009)
# The campaign covered roughly 16,000 compounds. About 2,600 (16%) were called active. About 20% were inconclusive and are not listed. Not all results are given here. Values without a mark were called inactive. The call rests on the fitted dose curve; in most records, active means well fitted curve in the direction sought with a large enough effect; inconclusive means small, poorly fitted or top-dose-only effect, or effect the other way; inactive means no such curve, though single readings can be large or run the other way.
# Biological target: Cytochrome P450 2D6 (Homo sapiens) (UniProt P10635)
# Sequence (P10635 whole entry, looked up): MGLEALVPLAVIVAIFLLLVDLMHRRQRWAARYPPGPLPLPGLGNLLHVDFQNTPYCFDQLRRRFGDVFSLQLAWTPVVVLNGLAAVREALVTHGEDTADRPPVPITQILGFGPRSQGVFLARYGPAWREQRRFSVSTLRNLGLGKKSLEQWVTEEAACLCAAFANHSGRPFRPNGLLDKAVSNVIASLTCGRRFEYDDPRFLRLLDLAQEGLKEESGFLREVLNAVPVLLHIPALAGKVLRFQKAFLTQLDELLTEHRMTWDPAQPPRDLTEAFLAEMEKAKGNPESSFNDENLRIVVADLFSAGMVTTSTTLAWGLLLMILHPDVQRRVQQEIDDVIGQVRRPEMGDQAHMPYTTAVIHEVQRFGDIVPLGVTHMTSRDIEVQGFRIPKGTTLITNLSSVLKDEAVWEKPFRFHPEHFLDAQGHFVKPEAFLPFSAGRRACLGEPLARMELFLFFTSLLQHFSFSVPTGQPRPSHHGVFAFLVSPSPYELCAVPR
# Experiment: Cytochrome panel assay with activity outcomes
# Conditions: recombinant CYP, pro-luciferin dealkylation, luminescence, p450-cyp2d6; series mostly up to 57.1 µM
# On the % scale 0 is the no-effect control and ±100 the full control effect.
Structure (SMILES),"activity, negative = inhibition",AC50
O=C(O)CP(=O)(O)O,,inactive
CCCCNC(=O)CSc1nc2ccccc2c(=O)n1CCNC(C)=O,,inactive
NC(=NCCCCCCN=C(N)/N=C(\N)Nc1ccc(Cl)cc1)/N=C(\N)Nc1ccc(Cl)cc1,,7.94 µM (active)
O=C(c1ccccc1)[C@@H]1O[C@H]1c1ccc(-c2ccccc2)cc1,,inactive
O=[N+]([O-])c1ccc(N2CCN(Cc3ccccc3)CC2)c(S(=O)(=O)N2CCOCC2)c1,,inactive
O=C(O)CCCCCn1c(SCC(=O)N2CCCC2)nc2ccsc2c1=O,,inactive
COc1ccccc1-c1nc(NCc2ccccc2)c2ccccc2n1,,1.58 µM (active)
Cc1cc2ccccc2c[n+]1CC(O)C[n+]1cc2ccccc2cc1C,,0.0251 µM (active)
CCc1ccc(C(=O)N2CCC(c3nc4ccccc4s3)CC2)cc1,,inactive
CN1CCN(c2ncc3ncc(=O)n(-c4ccccc4)c3n2)CC1,,inactive
O=c1[nH]c(SCc2ccccc2[N+](=O)[O-])nc2nc[nH]c12,-3.83% [at 11.4 µM],
Cc1cc(C)n(CCCNCC(O)c2ccccc2)n1 (stereo not drawn),,7.08 µM (active)
CCNc1ncc2ncc(=O)n(C[C@H]3CCCO3)c2n1,,inactive
COc1c(/C=N/Nc2ccc([N+](=O)[O-])cc2[N+](=O)[O-])c(C)nn1-c1ccccc1,,inactive
Cc1ccc(NC(=S)Nc2ccc(Br)cc2)cc1,,inactive
CCOC(=O)c1cc2c(=O)n3ccccc3nc2n(CCOC)c1=NC(=O)C(C)(C)C,,inactive
COc1cc2c(cc1NC(=O)Nc1ccccc1)oc1ccccc12,,10 µM (active)
COc1ccc2[nH]cc(CCNc3ncnc4ccc(-c5c(C)noc5C)cc34)c2c1,,6.31 µM (active)
Cc1ccc2c(c1)C1(SCCS1)C(=O)N2,,inactive
CCn1c(O)c(/C=N/N=C2CCCC2)c2ccc(C3=NNC(=O)CC3)cc21,,inactive
c1ccc(CNc2ncncc2-c2ccc3c(c2)OCO3)cc1,,12.6 µM (active)
CC1CCC2(CC1)N=C(N)Nc1nc3ccccc3n12 (stereo not drawn),,2.82 µM (active)
COc1ccc(-c2nc3cnc(N4CCN(C)CC4)nc3n(C3CC3)c2=O)cc1,,inactive
Cc1cc(O)c(C(C)C)cc1NC(=O)Nc1cccc2ccccc12,-5.76% [at 11.4 µM],
CC[C@H]1C2=C3C(CC[C@H]4C(OCc5ccc(F)cc5C(F)(F)F)OC[C@](C)([C@@H]34)N(C(=O)OC(C)(C)C)C2)C(COC(C)=O)C1COC(C)=O (stereo partly drawn),,inactive
COc1cccc(OCC(=O)NN=C2c3ccccc3-c3ccccc32)c1,,inactive

Structure (SMILES),"activity, negative = inhibition",AC50
Cc1ccccc1-c1ccc2ncnc(NCc3cccs3)c2c1,,10 µM (active)
C=C1c2cccc(O)c2C(O)=C2C(=O)[C@@]3(O)C(O)=C(C(N)=O)C(=O)[C@@H](N(C)C)[C@@H]3[C@@H](O)[C@H]12,,inactive
CCOC(=O)C1=C(C)N=C2c3ccccc3C(=O)C2C1c1ccc(C)cc1 (stereo not drawn),,inactive
O=C(CCC(=O)Nc1ccccc1)NNC(=O)c1cccs1,,inactive
O=C1c2c(O)cc(O)cc2O[C@@H](c2ccc(O)c(O)c2)[C@H]1O,,inactive
COc1ccc(C=Nc2c(O)ccc3ccccc23)cc1OC,-7.34% [at 11.4 µM],
CCCC[C@@H]1C[C@H]1C(NC(=O)c1ccccc1)c1ccc(-c2ccccc2)cc1 (stereo partly drawn),,inactive
COCCn1c(=O)c(C)nc2cnc(N3CCNCC3)nc21,,inactive
NCC[C@H](O)C(=O)N[C@H]1C[C@@H](N)[C@@H](O[C@H]2O[C@@H](CN)[C@@H](O)[C@@H](O)[C@@H]2O)[C@@H](O)[C@@H]1O[C@H]1O[C@@H](CO)[C@@H](O)[C@@H](N)[C@@H]1O,,inactive
Nc1ccc(Nc2ccccc2)cc1,,inactive
CCC(=O)NNc1cc(=O)c2c(=O)n(C)c(=O)n(C)c2[nH]1,,inactive
Cn1c(=O)cc(OCC(=O)NCc2cccnc2)c2ccccc21,,inactive
O=[N+]([O-])c1ccc(N2CCCC2)cc1NCc1ccccc1,,inactive
O=S(=O)(CC(O)COc1ccccc1Cl)c1ccccc1 (stereo not drawn),,inactive
O=C(NC(NC(=S)Nc1cc(Cl)ccc1Cl)C(Cl)(Cl)Cl)c1ccco1 (stereo not drawn),,11.2 µM (active)
O=C(Cc1ccccc1)N/N=C/c1ccccc1OCc1ccc(Cl)cc1,,inactive
N#C/C(=C\c1ccc(Oc2ccc(C(F)(F)F)cc2[N+](=O)[O-])cc1)c1nc2ccccc2[nH]1,,inactive
C=CCn1c(SCC(=O)Nc2c(C)n(C)n(-c3ccccc3)c2=O)nc2sc(C)c(-c3ccccc3)c2c1=O,,inactive
CCN(CC)C(=O)CSc1nc(O)cc(=O)n1CC,,inactive
Cc1ccc(-c2nnc(-c3ccc4ccccc4c3)o2)cc1,3.58% [at 11.4 µM],
CO/N=C(\C(=O)N[C@@H]1C(=O)N2C(C(=O)O)=C(COC(N)=O)CS[C@@H]12)c1ccco1,10.6% [at 25.6 µM],
COc1ccc(CNc2nc(-c3ccc(C(=O)N(C)C)cc3)nc3ccccc23)c(OC)c1,,inactive
Cc1c(C(c2cccc([N+](=O)[O-])c2O)c2c(C)n(C)n(-c3ccccc3)c2=O)c(=O)n(-c2ccccc2)n1C,,inactive
COc1ccc(C[C@H](N)C(=O)N[C@@H]2[C@H](O)[C@H](n3cnc4c(N(C)C)ncnc43)O[C@@H]2CO)cc1,,inactive
CCCc1nnc(NC(=O)CCC(=O)NCc2ccccc2OC)s1,,inactive
CON1C(=O)C(=O)N(OC)C2CCCCC21 (stereo not drawn),,inactive

Structure (SMILES),"activity, negative = inhibition",AC50
CCn1c(=O)cc(SCC(=O)N2CCN(C(=O)c3ccco3)CC2)c2ccccc21,,inactive
Cc1cc(C)c2c(-n3cccc3)n[nH]c2n1,,25.1 µM (active)
COC(=O)CCC(=O)NNC(=O)c1ccc(Br)cc1,,inactive
COC(=O)C/C=C1\c2ccccc2[C@H](OC)[C@H]1C,5.25% [at 11.4 µM],
COCCN=C1Sc2nc3c(C)cccc3cc2CN1Cc1ccco1,,14.1 µM (active)
O=c1c(-c2ccccc2)nc2cncnc2n1C1CC1,,inactive
Cc1ccccc1OCCCN1CCCC1,,14.1 µM (active)
COc1cccc(OCCCOc2ccccc2C(C)C)c1,,inactive
CO[C@H]1COC(=O)[C@H]2CCCN2C(=O)C/C=C\[C@@H](C)[C@H](OC)COC(=O)C/C=C\[C@@H]1C,-7.59% [at 11.4 µM],
c1nc(NCCc2cnc[nH]2)c2[nH]cnc2n1,-17.7% [at 11.4 µM],
CCOc1cc(/C=N/NC(=O)c2cc(C)[nH]n2)ccc1OC(=O)c1ccc([N+](=O)[O-])cc1,,inactive
COc1ccc(NC(=O)N2CCC3(CC2)CCN(C(=O)c2ccco2)CC3)cc1,,inactive
COC(=O)C/C=C\[C@@H](C)[C@@H](/C=N\OC[C@@H](O)[C@H]1O[C@H]2OC(C)(C)O[C@H]2[C@@H]1O)NS(=O)(=O)c1ccc(C)cc1,-10.1% [at 11.4 µM],
CC(N)=O,,inactive
COC(=O)[C@@]1(Cc2ccccc2)[C@H]2c3cc(C(=O)N(C)C)n(Cc4c(CO)[nH]cc(C)c4=O)c3C[C@H]2CN1C(=O)c1ccccc1,,12.6 µM (active)
Cc1nc(C(=O)Nc2cccc(Cl)c2Cl)nn1-c1cc(OC(C)C)c(Cl)cc1Cl,,inactive
CN(C)/C=C/C(=O)c1ccc(Cl)cc1,,inactive
COC(=O)[C@@H]1CC[C@H](C)[C@@H](c2ccc(C)cc2)N1C(=O)c1ccc(/C=N\OC[C@@H](O)[C@H]2O[C@H]3OC(C)(C)O[C@H]3[C@@H]2O)cc1,3.7% [at 11.4 µM],
O=C(Nc1cccc(F)c1)N1CC[C@@]2(CCCN(C(=O)c3cnccn3)C2)C1,,inactive
Cc1ccc(-c2ccc(/C=N/NC(=S)Nc3ccccc3)o2)cc1[N+](=O)[O-],,inactive
Cc1cc(C2C(C#N)=C(N)OC3=C2C(=O)CC(C)(C)C3)c(C)s1 (stereo not drawn),,inactive
COC(=O)C/C=C\[C@@H](C)[C@@H](CO)NS(=O)(=O)c1ccc(C)cc1,-2.05% [at 11.4 µM],
CCOC(=O)c1sc(C)c(C(=O)NCC(C)(C)CN(C)C)c1N,,1.78 µM (active)
CCOc1ccc(NC(=S)NC(=O)/C=C/c2ccc(OC)c(OC)c2)c([N+](=O)[O-])c1,,inactive
COC(=O)c1[nH]c2cc(OC)ccc2c1NC(=O)c1ccc2c(c1)OCO2,,22.4 µM (active)
Cc1cccc(C)c1OC1(c2ccccc2)OC(=O)c2ccccc21 (stereo not drawn),,inactive

Structure (SMILES),"activity, negative = inhibition",AC50
CN(C)c1ccc(-c2nc(-n3ccnc3)c3ccccc3n2)cc1,,7.94 µM (active)
COc1ccccc1NC(=O)Nc1nnc(-c2ccco2)s1,,inactive
CCCCCN=c1ccn(Cc2ccccc2)c2ccccc12,,10 µM (active)
COc1ccc(/C(C)=N/NC(=O)c2ccc(N(C)C)cc2)cc1,,inactive
O=c1n(CCCN2CCN(c3cccc(Cl)c3)CC2)nc2ccccn12,,inactive
Cc1ccc(Cn2nc(C)c(NC(=O)c3cc(-c4ccco4)on3)c2C)cc1,,inactive
Cc1ccc(NC(=O)C(C)N2C(=O)C3C4CC(C(Br)C4Br)C3C2=O)cc1 (stereo not drawn),,inactive
O=C(O)[C@@H](S)[C@H](S)C(=O)O,-4.31% [at 11.4 µM],
Cc1cccc(N2CC(O)=C(c3nc4ccccc4n3C)C2=N)c1,,inactive
CCN(CC)S(=O)(=O)c1ccc(C(=O)NC2=C(C(=O)OC)SCC2)cc1,,inactive
CCN1CCCC1CNC(=O)C(=O)Nc1ccc(OC)cc1 (stereo not drawn),,inactive
COc1ccc(NC(=S)N2CCN(C/C=C/c3ccccc3)CC2)cc1OC,,inactive
Cc1nc(Cl)c(C#N)cc1-c1ccccc1,,inactive
CCCCNC(=O)NS(=O)(=O)c1ccc(C)cc1,,inactive
CC(C)(C)NC(=O)C(=O)N/N=C/c1ccc(Br)cc1,,inactive
CC(C)(C)OC(=O)NCCc1nnc(SCC(=O)Nc2cccc(Cl)c2)o1,,inactive
Cc1nc(SCC(=O)NCCc2ccccc2)c2oc3ccccc3c2n1,,inactive
COc1ccc2c(=O)c(-c3ccccc3)c(C)oc2c1,,inactive
CCOC(=O)N1CCN(C(=O)c2ccc(Cl)c(S(=O)(=O)N3CCOCC3)c2)CC1,,inactive
CC(C)On1c(SC(C)C)nc2ccccc2c1=O,,inactive
CCC[C@@H]1C[C@@]1(CCC)C(NC(=O)c1ccccc1)c1cccc(Cl)c1 (stereo partly drawn),,3.16 µM (active)
Cc1c(Cl)cccc1NC(=O)c1ccc(-n2ccnc2)nc1,,0.0316 µM (active)
Cc1oc(C(C)(C)C)cc1C(=O)Nc1cccc(/C=C/C(=O)O)c1,,inactive
COC(Cc1nnc(SC)n1-c1ccccc1)OC,,inactive
Cc1sc(NC(=O)/C=C/c2ccc(C(C)C)cc2)c(C#N)c1C,,inactive
